RE007 growth inh: qHTS Assay for Inhibitors of the HIV-1 protein Vpr; S. pombe RE007 Vpr strain, BacTiter-Glo ATP luminescence, 24 h; Potency, µM (top dose mostly 92.2 µM), for inactives: top-dose activity change, negative = less growth, usual class: inhibitors; 360,000 tested, 0.21% active; active = well fitted falling curve with a large enough effect; inconclusive = small, poorly fitted or top-dose-only effect; inactive = no such curve, though single readings can be large or run the other way; also: potency is read from the fitted curve at half-maximal effect; nearly all actives have a fitted effect of over 50% in size
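Fission yeast strain RE007, carrying one chromosomally integrated HIV-1 vpr copy, was seeded at OD 0.01 in PMG+AL medium with 23 nL pinned compound. After 24 h at 30 °C and 99% humidity, viability was read by BacTiter-Glo luminescence.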
FBPA Giardia inh: qHTS Assay for Inhibitors of Fructose-1,6-bisphosphate Aldolase from Giardia Lamblia. A8B2U2. purified Giardia FBPA. Potency, µM (top dose mostly 59.6 µM), inactives show at the top dose activity, negative = inhibition, most hits filed as inhibitors. 290,000 tested, 0.71% active. AID 2451, 2010; also: potency is read from the fitted curve at half-maximal effect; nearly all actives have a fitted effect of over 55% in size
Target sequence (A8B2U2 whole entry, looked up): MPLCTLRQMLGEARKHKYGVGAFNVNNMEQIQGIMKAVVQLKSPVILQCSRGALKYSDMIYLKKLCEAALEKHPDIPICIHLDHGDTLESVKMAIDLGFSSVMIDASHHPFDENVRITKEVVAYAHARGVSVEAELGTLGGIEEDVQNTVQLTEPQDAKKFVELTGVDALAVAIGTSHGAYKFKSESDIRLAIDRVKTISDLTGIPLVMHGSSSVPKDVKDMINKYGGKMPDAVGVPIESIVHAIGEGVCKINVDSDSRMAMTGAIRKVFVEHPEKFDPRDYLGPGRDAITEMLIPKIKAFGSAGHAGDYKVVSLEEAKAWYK
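Giardia FBPA (40 nM reagent) was preincubated 10 min at RT with compound (up to 57.5 uM final), then substrate plus GAPDH/TPI/NAD/arsenate coupling system with diaphorase/resazurin was added; resorufin fluorescence (525/598 nm) was read after 20 min.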
HCMV antiviral: qHTS Assay for inhibitors of the human cytomegalovirus (HCMV); HFF cells, HCMV-luciferase reporter, 72 h; stronger effect = lower value; AID 1259415, 2018; activity change, negative = inhibition, % at 57.5 µM; 410,000 tested, 4.5% active; in the data active = activity change below about -60%; inconclusive = no clear call, values can overlap the other calls; inactive = above about -39%
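Two compound doses tested in HFFs infected with HCMV-luciferase, MOI 1 PFU/cell, 72 h at 37C. Lysate luminescence read with OneGlo; data normalized against buffer-only and 10uM Salinomycin inhibitor controls.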
TbPYK inhibitor: qHTS of Trypanosoma Brucei Inhibitors; 410,000 tested, 0.12% active; AID 624173, 2012; pyruvate kinase (Trypanosoma brucei), Q57TT1; Potency, µM (top dose mostly 76.8 µM), without a hit: at the highest dose activity, negative = inhibition, hits mostly inhibitors; TbPYK enzyme, Kinase-Glo Plus ATP luminescence, 45 min; also: potency is read from the fitted curve at half-maximal effect; nearly all actives have a fitted effect of over 50% in size
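Screened from lowest to highest concentration, compounds were pinned into TbPYK/substrate mixtures, and ADP (130 uM final) was added. Plates sat at room temperature for 45 min prior to Kinase-Glo Plus detection by luminescence.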
FMDV inh: High Throughput Screening for Foot and Mouth Disease Virus Antivirals | FMDV antiviral cell-based qHTS | Potency, µM (highest dose often 57.9 µM), inactives show at the highest dose activity change, negative = inhibition, hits mostly inhibitors | 410,000 tested, 1.2% active; calls by dose curve; tested in HEK293T cells; also: read-out not given here; potency is read from the fitted curve at half-maximal effect; nearly all actives have a fitted effect of over 45% in size
Sm TGR inh: qHTS Assay for the Inhibitors of Schistosoma Mansoni Peroxiredoxins; AID 485364, 2010; Potency, µM (series often up to 114 µM), for the others: top-dose activity change, negative = inhibition, actives largely listed as inhibitors; 360,000 tested, 3% active; purified TGR, DTNB reduction, TNB absorbance 405 nm; also: potency is read from the fitted curve at half-maximal effect; nearly all actives have a fitted effect of over 60% in size
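First, TGR (20 nM dispensed) and NADPH were mixed with compound. Second, a 15 min room-temperature incubation followed. Third, further NADPH and then DTNB were added to start the reaction. Finally, TNB absorbance was monitored kinetically.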
Active calls of the source: *; ? = inconclusive; / = no result shown; [ ] = another dose, or the depositor's remark. Compounds with a hit are over-represented: about 7.7% of the library has one in this group of screens. Unless noted, calls follow the shape of the dose curve; as a rule, active = well fitted curve in the direction sought with a large enough effect; inconclusive = small, poorly fitted or top-dose-only effect, or another doubt; inactive = no such curve, though single readings can be large; an effect the other way counts as inactive or inconclusive. % is scaled to controls: 0 for no effect and ±100 for the full control effect.

SMILES | RE007 growth inh | FBPA Giardia inh | HCMV antiviral | TbPYK inhibitor | FMDV inh | Sm TGR inh
Cc1cc(Nc2ccc(O)cc2)ccc1N | / | / | / | / | / | 2µM*
Clc1ccc(C2Nc3cccc4cccc(c34)N2)cc1 | -22.3% | ? | 47.3 | -17.8% | 6.8% | 15.8µM*
O=C1/C(=C\c2cccnc2)SC(=S)N1C1CCS(=O)(=O)C1 (configuration not stated) | -11.0% | -8.0% | -12.8 | -1.6% | ? | -1.1%
CCc1ccc(O)c(N=Cc2ccccc2O)c1 | -15.9% | -17.9% | 40.8 | -8.1% | 33.4% | ?
Cc1ccccc1NC(=O)c1sc2nc(N3CCOCC3)c3c(c2c1N)CC(C)(C)OC3 | / | / | 17.0 | ? | 0.0% | 3.1%
COc1ccc(N2CCN(C(=O)c3ccc(CNS(=O)(=O)c4ccc(C)cc4)cc3)CC2)cc1 | 5.2% | 3.3% | ? | -0.1% | -28.5% | 3.4%
CCOc1ccc(NCc2cccn2-c2nnc(N3CCC(C(=O)NCCOC)CC3)s2)cc1 | / | / | -35.0 | -4.8% | -22.3% | 3.1%
CCCc1cc(=O)oc2c(C)c3c(cc12)CN(CCc1ccc(Cl)cc1)CO3 | / | / | 5.7 | -0.6% | -14.7% | -2.0%
CCSc1nc(-c2ccccc2OC)nc2c1Cc1c(CO)cnc(C)c1O2 | / | / | -35.1 | 1.8% | -13.0% | -4.6%
CCc1ccc(S(=O)(=O)NC(=S)NC2CCCCC2)cc1 | ? | 11.4% | -12.6 | 0.7% | 12.9% | 12.6µM*
O=C(Nc1ccc(N2CCN(C(=O)c3ccccc3)CC2)cc1)c1ccc(Br)o1 | -21.5% | -11.7% | -25.1 | -2.7% | 0.0% | -10.0%
COc1ccccc1OCCCCCCN1CCOCC1 | -7.6% | ? | -84.2* | -20.6% | -1.8% | 2.0%
CC(C)(C)CC(=O)Nc1nnc2n1CCS2 | / | / | -7.5 | -3.1% | -11.6% | 9.9%
CCCC(=O)NC(c1ccc(Cl)cc1)c1ccc2cccnc2c1O (configuration not stated) | ? | ? | -99.7* | -11.0% | -9.5% | -5.4%
Nc1nc(N)c2cc(S(=O)(=O)c3ccc4ccccc4c3)ccc2n1 | -17.8% | / | -82.0* | -6.5% | -16.9% | /
CCn1c(C)c(C)c2cc(C(=O)NCc3ccc(OC)cc3OC)ccc21 | / | / | 0.0 | 1.3%[15.4 µM] | -2.0% | 6.8%
Cn1c(=S)[nH]c2sc3c(c2c1=O)CCC(C(C)(C)C)C3 (configuration not stated) | / | ? | -95.3* | / | / | ?
CCCSc1nsc(NC(=O)C(c2ccccc2)c2ccccc2)n1 | 2.4% | 1.6% | / | -5.7% | ? | 5.1%
CC(C)c1ccc(/C=N/Nc2ccc(C(=O)O)cc2)cc1 | -27.7% | 6.4% | -63.5* | 2.9% | 44.7µM* | -22.3%
COCCNS(=O)(=O)c1ccc(-c2ccc(C)cc2)cc1 | -12.9% | -1.1% | -63.5* | -0.5% | 4.0% | -0.3%
CCn1cc(CNC(=O)c2ccc(OC3CCN(Cc4ccccn4)CC3)cc2)cn1 | -11.6% | 5.3% | -71.4* | -1.8% | ? | 2.0%
CCN=c1scc(-c2ccc3c(c2)NC(=O)CO3)n1N=C1CCCC1 | 8.1% | -19.6% | -77.2* | 3.8% | ? | -6.6%
CCN(CC)S(=O)(=O)c1ccc(-c2nnco2)cc1 | 0.0% | 4.6% | 23.9 | -1.4% | -3.8% | 10.0%
Cc1cccc(-c2nc(CS(=O)CC(=O)N3CC(C)CC(C)C3)c(C)o2)c1 (configuration not stated) | 1.4% | 9.9% | -30.3 | -1.7% | -15.8% | 35.5µM*
Cc1cc(C)c(NC(=O)c2ccc3nc(C(C)C)oc3c2)c(C)c1 | / | / | -15.1 | 0.7% | -9.1% | -5.3%
CCCCc1nc(NCCNC(=O)c2ccccc2)c(C#N)c2c1CSC(C)(C)C2 | 17.0% | -3.8% | -103.9* | 4.9% | ? | -24.6%
Cc1ccc2[nH]cc(C(=O)CCl)c2c1 | -6.8% | 1.1% | -91.1* | -3.6% | 11.2µM* | ?
